Test results published in ChEMBL document CHEMBL3433997, “St. Jude Leishmania screening dataset” (2016).

Target: Glucose transporter (Leishmania mexicana) (UniProt O61059)
Assay: ST_JUDE_LEISH: Cytotoxicity at 2uM final concentration against transgenic Leishmania Mexicana promastigotes LmGT2 that are glucose transport deficient and complemented with the L. Mexicana glucose transporter 2. Activity is measured by DNA content using SYBR green in vitro
Type: functional

SMILES | inhibition [%]
COc1ccc(-c2cccc(NC(=O)c3cccc(C#N)c3)c2)cc1CN1CCC(O)CC1 | 4.2
Cc1cccc2nc(-c3cccc(-c4cccc(NC(=O)COc5ccccc5C(N)=O)c4)c3)[nH]c12 | 2.14
CCN(CC)CCOc1ccc(C(O)(C#CC(O)(c2ccccc2)c2ccc(OCCN(CC)CC)cc2)c2ccccc2)cc1 (centres undefined) | 1.94
CCOc1ccc2nc(NC(=O)c3csnn3)sc2c1 | -1.06
O=C(c1ccccc1)N1CCC(CN2CCOC(c3ccccc3)(c3ccccc3)C2)CC1 | 2.8
CCCCC(O)c1cc(O)c2c(c1)OC(C)(C)CC2C1=CCN(Cc2ccc3ccccc3c2)CC1 (centres undefined) | 0.64
Cc1nn(C)cc1C(C)Nc1nncc(-c2ccc(C(F)(F)F)cc2)n1 (centres undefined) | 3.38
O=C(C=Cc1cccc(F)c1)NC1CCC(CCN2CCc3ccc(-c4cnccn4)cc3CC2)CC1 (centres undefined) | 13.1
CC(C)c1cc(Oc2c(I)cc(CCNC(=N)N)cc2I)ccc1O | -2.44
O=[N+]([O-])c1cccc(CNCC2CCN(Cc3ccc4ccccc4c3)CC2)c1 | 2.23
COc1cccc(NC(=O)Nc2cc(-c3ccc4[nH]ncc4c3)cc3c2CNC3=O)c1 | 1.68
COc1ccccc1C(=O)N1CCN(Cc2cccs2)CC1 | 9.06
O=S(=O)(Nc1ccc(CCN2CCC(N3CCCCC3)CC2)cc1)c1cccc2cccnc12 | 1.88
CCC(CC)CN1C(=O)C(C)(c2ccccc2)N=C1N (centres undefined) | -1.23
COc1cc2nc(N3CCN(C(=O)c4ccc(N(C(=O)OC(C)(C)C)C(=O)OC(C)(C)C)cc4)CC3)nc(N)c2cc1OC | 0.52
COCCN1CCC(N(Cc2ccc(-c3ccc(C(F)(F)F)cc3)cc2)C(=O)Cn2c(CCc3cccc(F)c3F)cc(=O)c3c2CCC3)CC1 | -2.32
O=C(Nc1cccc(C(F)(F)F)c1)c1cccc(S(=O)(=O)NC2CCCN(CC3CCCCC3)C2)c1 (centres undefined) | 0.55
Cc1cc(-c2cccc3c(C(=O)N4CCc5cc6nccc(N7CCCN(C)CC7)c6cc54)cccc23)cc(C)n1 | 1.14
CC(C)(C)NCCN(Cc1ccc(-c2ccc(C(F)(F)F)cc2)cc1)C(=O)Cn1c(SCc2ccc(F)cc2)nc(=O)c2c1CCC2 | 1.74
COc1ccc2nccc([C@@H](O)CN3CCC(NC(=O)C(c4cccs4)N4CCN(c5ccc(F)cc5)CC4)CC3)c2c1 (some centres undefined) | 4.65
N#Cc1cccc(CN2CCCN(Cc3cccc(C(=O)Nc4ccc(Cl)cc4)c3)CC2)c1 | 0.64
CCC(O)c1ccc(Br)cc1NC(=O)c1cccc(Cl)c1 (centres undefined) | -0.55
CC(CN1CCN(C)CC1)C(=O)Nc1cccc(-c2ccc(-c3nc4cc(C(F)(F)F)ccc4[nH]3)cc2)c1 (centres undefined) | 5.41
O=C(NCc1ccccc1)NC1CCN(c2ccnc3cc(Cl)ccc23)C1 (centres undefined) | 0.94
